Hit rate of the full screen: of about 5,500 compounds, about 2,000 (36%) were called active. About 18% were inconclusive and are not listed. Rule as the data show it: active = normalized growth mostly below about 0.91 (no sharp cut-off); inconclusive = no clear call, values can overlap the other calls; inactive = mostly above about 0.92. The list shows a part of the results.
Assay: chemical genetic growth profiling, strain panel (AID 1159580);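 also: tested at 20 µM; growth read once vehicle control cultures reached saturation at 30 °C; 1 = growth at the plate median or of vehicle wells; lower values mean less growth of the strain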
Conditions: S. cerevisiae deletion strains, growth OD

Measured: normalized growth

Nc1ccc(C(=O)Oc2ccccc2)c(O)c1
active: locus YJR075W, strain HOC1, active compounds read low 0.84 | locus YKL068W, active compounds read low 0.93 | locus YKL085W, strain MDH1 (second series), active compounds read low 0.914 | locus YKL085W, strain MDH1, active compounds read low 0.914 | locus YKR001C, strain vps1, active compounds read low 0.672 | locus YKR026C, strain gcn3, active compounds read low 0.896 | locus YLR039C, strain RIC1, active compounds read low 0.346 | locus YLR102C, strain apc9, active compounds read low 0.917 | locus YLR262C, strain YPT6 (second series), active compounds read low 0.558 | locus YLR262C, strain YPT6, active compounds read low 0.352 | locus YLR268W, strain sec22, active compounds read low 0.861 | locus YLR320W, strain mms22, active compounds read low 0.797 | locus YLR330W, strain CHS5, active compounds read low 0.876 | locus YLR342W, strain FKS1 (second series), active compounds read low 0.662 | locus YLR371W, strain rom2, active compounds read low 0.77 | locus YLR418C, strain cdc73, active compounds read low 0.453 | locus YML032C, strain rad52, active compounds read low 0.774 | locus YML120C, strain ndi1, active compounds read low 0.904 | locus YML124C, strain tub3, active compounds read low 0.904 | locus YMR078C, strain ctf18, active compounds read low 0.861 | locus YMR205C, strain PFK2, active compounds read low 0.861 | locus YMR223W, strain ubp8, active compounds read low 0.825 | locus YMR307W, strain GAS1, active compounds read low 0.402 | locus YNL071W, strain lat1, active compounds read low 0.786 | locus YNL233W, strain BNI4, active compounds read low 0.788 | locus YNL271C, strain bni1, active compounds read low 0.918 | locus YNL298W, strain CLA4, active compounds read low 0.908 | locus YNL307C, strain MCK1, active compounds read low 0.323 | locus YNR052C, strain pop2, active compounds read low 0.883 | locus YOL147C, strain pex11, active compounds read low 0.767 | locus YOR136W, strain idh2, active compounds read low 0.919 | locus YOR144C, strain elg1, active compounds read low 0.888 | locus YOR184W, strain ser1, active compounds read low 0.504 | locus YOR270C, strain vph1, active compounds read low 0.732 | locus YOR316C, strain cot1, active compounds read low 0.918 | locus YPR119W, strain clb2, active compounds read low 0.91 | locus YPR141C, strain kar3, active compounds read low 0.896 | locus YPR163C, strain tif3, active compounds read low 0.71 | locus YPR167C, strain met16, active compounds read low 0.885 | strain wtn01, active compounds read low 0.751
inactive: locus YJR043C, strain POL32, active compounds read low 0.932 | locus YJR066W, strain TOR1, active compounds read low 0.893 | locus YKL009W, strain mrt4, active compounds read low 0.894 | locus YKL160W, strain elf1, active compounds read low 0.942 | locus YKL190W, strain CNB1, active compounds read low 0.939 | locus YKR091W, strain srl3, active compounds read low 0.948 | locus YLL001W, strain dnm1, active compounds read low 0.951 | locus YLL026W, active compounds read low 0.943 | locus YLL041C, strain sdh2, active compounds read low 0.929 | locus YLR027C, strain aat2, active compounds read low 0.927 | locus YLR058C, strain SHM2, active compounds read low 0.909 | locus YLR113W, strain HOG1, active compounds read low 0.862 | locus YLR221C, strain rsa3, active compounds read low 0.932 | locus YLR258W, strain gsy2, active compounds read low 0.948 | locus YLR342W, strain FKS1, active compounds read low 0.915 | locus YLR357W, strain rsc2, active compounds read low 0.919 | locus YLR370C, strain arc18, active compounds read low 0.927 | locus YLR384C, strain iki3, active compounds read low 0.962 | locus YML016C, strain PPZ1, active compounds read low 0.924 | locus YMR058W, strain fet3, active compounds read low 0.929 | locus YMR125W, strain sto1, active compounds read low 0.942 | locus YMR129W, active compounds read low 0.946 | locus YMR231W, strain pep5, active compounds read low 0.983 | locus YNL067W, strain RPL9B, active compounds read low 0.867 | locus YNL128W, strain TEP1, active compounds read low 0.905 | locus YNL153C, strain GIM3, active compounds read low 0.905 | locus YNL183C, strain NPR1, active compounds read low 0.859 | locus YNL209W, strain ssb2, active compounds read low 0.955 | locus YNL248C, strain rpa49, active compounds read low 0.923 | locus YNL250W, strain rad50, active compounds read low 0.95 | locus YNL322C, strain KRE1 (second series), active compounds read low 0.942 | locus YNR049C, strain mso1, active compounds read low 0.933 | locus YOL012C, strain htz1 1.98 | locus YOR001W, strain rrp6, active compounds read low 0.92 | locus YOR061W, strain CKA2, active compounds read low 0.928 | locus YOR069W, strain VPS5, active compounds read low 0.95 | locus YOR070C, strain gyp1, active compounds read low 0.937 | locus YOR080W, strain dia2, active compounds read low 0.961 | locus YOR083W, strain WHI5, active compounds read low 0.93 | locus YOR106W, strain vam3, active compounds read low 0.878 | locus YOR231W, strain MKK1, active compounds read low 0.923 | locus YOR265W, strain rbl2, active compounds read low 0.931 | locus YOR290C, strain snf2, active compounds read low 0.885 | locus YPL051W, strain arl3, active compounds read low 0.938 | locus YPL078C, strain atp4, active compounds read low 0.929 | locus YPL106C, strain sse1, active compounds read low 0.965 | locus YPL240C, strain hsp82, active compounds read low 0.953 | locus YPL256C, strain CLN2, active compounds read low 0.904

Reference: PubChem BioAssay AID1159580 (chemical genetic matrix, 2015)
